High-throughput results as filed in PubChem.
rCAG binder = r(CAG) repeat RNA binding; TO-PRO-1 dye displacement fluorescence; inhibition, % at 3 µM; hit rate 1.3% among 370,000;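 active = inhibition above the plate cutoff, the mean of all test compounds on that plate plus 3 SD, cut at about 35% in these data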;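 also: higher means more dye released from RNA so lower well fluorescence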
NadD inh = inhibitors of Staphylococcus aureus NadD | purified NadD enzyme, colorimetric absorbance read-out | inhibition, % at 20 µM | hit rate 0.78% among 360,000 | AID 602399; in the data active = inhibition above about 26%
DAGLB inh = diacylglycerol lipase beta (human) inhibition; Q8NCG7; HEK293T DAGLB membrane lysate, EnzChek fluorogenic substrate; inhibition, % at 5.17 µM; hit rate 0.059% among 340,000; AID 504411; in the data active = inhibition above about 34%
Target sequence (Q8NCG7 whole entry, looked up): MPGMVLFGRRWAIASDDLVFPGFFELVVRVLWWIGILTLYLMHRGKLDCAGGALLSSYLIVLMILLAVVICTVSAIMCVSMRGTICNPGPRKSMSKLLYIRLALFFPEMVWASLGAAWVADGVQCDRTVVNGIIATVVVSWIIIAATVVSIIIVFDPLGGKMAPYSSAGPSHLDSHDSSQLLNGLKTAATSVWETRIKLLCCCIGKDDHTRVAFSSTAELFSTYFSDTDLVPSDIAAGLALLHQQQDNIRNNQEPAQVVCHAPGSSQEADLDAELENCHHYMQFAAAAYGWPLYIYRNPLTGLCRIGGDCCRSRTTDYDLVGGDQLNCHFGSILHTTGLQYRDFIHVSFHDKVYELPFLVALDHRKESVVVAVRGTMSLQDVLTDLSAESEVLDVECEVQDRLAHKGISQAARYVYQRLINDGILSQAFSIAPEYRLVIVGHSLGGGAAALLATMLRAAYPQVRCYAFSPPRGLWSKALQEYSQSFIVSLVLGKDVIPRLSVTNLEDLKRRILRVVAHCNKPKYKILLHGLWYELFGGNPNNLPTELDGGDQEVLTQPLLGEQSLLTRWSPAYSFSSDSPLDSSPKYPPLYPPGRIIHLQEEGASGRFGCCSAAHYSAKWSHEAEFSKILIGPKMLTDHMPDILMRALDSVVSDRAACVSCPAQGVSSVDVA
bovine MsrA act = activates bovine MsrA enzyme; purified bovine MsrA, absorbance read-out; activation, % at 10.6 µM; hit rate 0.3% among 360,000; AID 602163; in the data active = activation above about 7.5%
MsrA inhibitor = bovine MsrA inhibition | hit rate 0.75% among 360,000 | purified bovine MsrA, absorbance read-out | inhibition, % at 15.5 µM; in the data active = inhibition above about 4.5%
DSG3 Ab inh = inhibitors of pemphigus antibody binding to human desmoglein-3. P32926. DSG3-coupled beads, scFv-anti-DSG3-GFP binding, flow cytometry; hits give low values. binding (percent of control), % at 10 µM. hit rate 0.48% among 310,000;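 active = binding more than 3 SD below its plate's average and above zero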;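 also: hits lower antibody fragment binding to DSG3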
Hits are given with their value; . = inactive; / = no result shown. Rows were chosen to be rich in hits. Some 3.2% of all compounds tested hit in one or more screens of this group.

SMILES | rCAG binder | NadD inh | DAGLB inh | bovine MsrA act | MsrA inhibitor | DSG3 Ab inh
CCCc1ccc(C(O)c2ncc(-c3ccccc3)[nH]2)cc1 (stereo not drawn) | . | . | / | . | . | /
COC(=O)c1c(-c2ccc(OC)cc2)sc2ccc(N3CCOCC3)cc12 | . | . | . | . | . | 66
CCCCCCCCN1CN2Cc3cc(F)ccc3C2CS1(=O)=O (stereo not drawn) | . | / | / | / | / | /
Cc1cc(C)nc(SCc2ccc(C(=O)N/N=C/c3ccc(C(=O)O)cc3)cc2)n1 | . | . | . | . | . | 27
Cc1ccc(Cn2cc(CN3[C@@H](CC(C)C)COc4cccc(F)c4S3(=O)=O)nn2)cc1 | . | / | / | / | / | /
O=C1c2ccccc2C(=O)N1c1ccccc1 | . | . | . | . | . | .
Cc1ccc2nc(NC(=O)C3CCN(c4ncnc5sc(C)c(C)c45)CC3)sc2c1 | / | . | . | . | / | 86
CC(C)(C)c1ccc(OCCCC(=O)NC2=NCCS2)cc1 | . | . | . | . | . | -19.5
Cc1ccc(C)c(NC(=S)NNC(=O)c2cc3c(s2)CCC(C)C3)c1 (stereo not drawn) | . | . | . | . | . | .
CCN(C(=O)CN1C(=O)S/C(=C\c2cccc(Cl)c2)C1=O)C1CCS(=O)(=O)C1 (stereo not drawn) | . | . | . | . | . | .
O=C(CCSc1nc2ccccc2s1)N/N=C/c1c(O)ccc2ccccc12 | . | 30 | . | . | . | .
N#Cc1c(C(F)(F)F)cc(-c2ccccc2Cl)[nH]c1=O | 37 | . | . | . | . | .
CCOc1cc(/C=C2/C(=N)N3C=CSC3=NC2=O)ccc1OCCCOc1ccccc1C | . | . | . | . | . | .
Cc1ccc(S(=O)(=O)C(C#N)c2nc3ccccc3nc2N2CC(C)OC(C)C2)cc1C (stereo not drawn) | 39.2 | . | . | . | . | .
CCn1c2ccccc2c2cc(C=Nn3c(-c4ccccn4)n[nH]c3=S)ccc21 | . | / | / | / | / | /
COCC(C)n1c(C)cc(C(=O)COC(=O)c2nn(C)c(=O)c3ccccc23)c1C (stereo not drawn) | . | . | . | . | . | 64
O=C(Nc1ccccc1C(F)(F)F)OCCN1C(=O)CCC12CCC(c1ccccc1)CC2 (stereo not drawn) | . | / | / | / | / | /
Cc1cc2c(SCC(=O)Nc3cccc(O)c3)ncnc2s1 | 53.7 | . | . | . | . | .
COc1ccc(O)c(/C=N/NC(=O)c2ccc(CSc3nc(C)cc(C)n3)cc2)c1 | . | 34 | . | . | . | .
COc1ccc(N2CCN(C(=O)c3cccc(Cn4cc(Cl)cn4)c3)CC2)cc1 | . | . | . | . | . | 26
Cn1c(COc2ccccc2)nnc1SCC(=O)Nc1ccc(OCc2ccccc2)cc1 | . | / | / | / | / | /
Cc1cc(C(=O)COC(=O)c2cc(O)c3ccccc3c2O)c(C)n1CC1CCCO1 (stereo not drawn) | / | 35.9 | . | . | / | .
Cc1cccc(C)c1NC(=O)C(c1ccccc1OC(F)(F)F)N1CCN(C)CC1 (stereo not drawn) | . | / | / | / | . | /
COc1ccc(CC(=O)Nc2cccc(C(=O)NN3C(=O)c4ccccc4C3=O)c2C)cc1 | . | . | . | . | . | 14
CCC1(C(=O)c2ccc(Cl)cc2)C2c3ccccc3OC(=O)C21C(=O)Nc1ccccc1 (stereo not drawn) | 40 | . | . | . | . | /
SMILES | rCAG binder | NadD inh | DAGLB inh | bovine MsrA act | MsrA inhibitor | DSG3 Ab inh
COc1ccc(NC(=O)c2oc3ccccc3c2NC(=O)c2ccc(OC)c(OC)c2)c(OC)c1 | . | . | . | . | . | 7.3
O=C(N/N=C/c1ccc2c(c1)OCCO2)c1ccncc1 | . | . | . | . | 4.5 | .
O=c1[nH]c(CN2CCN(Cc3ccccc3)CC2)nc2scc(-c3ccccc3)c12 | . | . | . | . | . | .
COc1cc(C)nc(N(Cc2ccccc2)S(=O)(=O)c2ccc(C)cc2)n1 | . | . | . | . | . | .
O=S1(=O)CCSC[C@@H](CN2CCOCC2)N1 | . | / | / | / | . | /
Cc1cc(C)nc(SCc2ccc(C(=O)N/N=C/c3cccc(O)c3O)cc2)n1 | . | . | . | . | . | /
CCOC(=O)c1csc(N)n1 | . | . | . | . | . | .
Cc1cc(NC(=O)Cc2ccc(Br)cc2)no1 | . | . | . | . | . | .
COc1cc(/C=N/NC(=O)c2ccc(CN3c4cccc5cccc(c45)S3(=O)=O)cc2)cc(OC)c1O | . | . | / | . | 4.6 | .
CCOC(=O)C1=C(C)NC(=O)NC1c1cc(Br)c(O)c(OC)c1 (stereo not drawn) | . | . | . | . | . | 76
Cc1cc2nc(N)sc2cc1[N+](=O)[O-] | . | . | . | . | 5.2 | .
COC(=O)c1scc(C)c1N/N=C(\C)c1ccc(F)cc1 | . | . | . | . | . | -28
CC(CCCN1CCCC1)Nc1ccnc2cc(Cl)ccc12 (stereo not drawn) | . | . | . | . | 4.8 | .
COc1cc(C)ccc1OCc1cc(C(=O)NC(c2ccccn2)C(F)(F)F)no1 (stereo not drawn) | . | . | . | . | . | 79
CCCc1cc(=O)oc2cc(OCC(=O)NCCc3c[nH]c4ccccc34)ccc12 | . | . | . | . | . | .
CCOc1ccc(N2CC(C(=O)Nc3ccc(N4CCOCC4)cc3)CC2=O)cc1 (stereo not drawn) | . | . | . | . | . | -10
COC(=O)[C@]12C[C@H](CC(=O)N3CCN(C(=O)c4ccco4)CC3)C(=O)N(Cc3ccc4c(c3)OCO4)C1=C[C@H](C(C)C)O[C@@H]2C1CC1 | . | / | / | / | / | /
CCc1n[nH]c(=S)n1/N=C/c1ccc(-c2ccc(Br)cc2)o1 | . | . | . | . | . | .
Brc1ccc(C2Nc3cccc4cccc(c34)N2)cc1 | . | . | . | . | . | .
CCOC(=O)c1cc(-c2ccccc2)sc1NC(=O)COC(=O)c1ccc(Cl)c(S(N)(=O)=O)c1 | / | 42 | . | . | / | .
COC(=O)[C@]12C[C@H](CC(=O)N3CCOCC3)C(=O)N(Cc3ccc4c(c3)OCO4)C1=C[C@H](C(C)C)O[C@@H]2C1CC1 | . | / | / | / | / | /
CCN(c1ccc(OC)cc1)S(=O)(=O)c1nnc(NC(=O)c2ccco2)s1 | . | . | . | . | 4.6 | /
CC(COc1ccc(CC#N)cc1)CN1CCC(C(O)(c2ccccc2)c2ccccc2)CC1 (stereo not drawn) | . | / | / | / | / | /
Cc1ccc(C(=O)OCC(=O)Nc2ccc3c(c2)OCCO3)cc1C | . | . | . | . | . | 69
COc1cc(C(O)c2nc(-c3cc4ccccc4o3)cs2)ccc1F (stereo not drawn) | . | . | / | . | . | /
COc1ccc(C=NNC(=S)NN=Cc2ccc(OC)c(OC)c2)cc1OC | . | . | . | . | 5.7 | .
